Source: PubChem BioAssay (NCATS)
Where “and” joins values, the source holds several entries; their conditions need not be identical. Equal entries are not always repeated. A number with no mark means an inactive call. Calls come from the whole dose curve.

These molecules were tested against Glucocorticoid receptor (Homo sapiens) (UniProt P04150) (assay: GR-EFC Redistribution (AID 451)). Conditions: CHO-K1 GR-EFC translocation, beta-gal luminescence, 2 h.
Excerpt: NIH Molecular Libraries Screening Centers Network [MLSCN]
NIH Chemical Genomics Center [NCGC]
The glucocorticoid receptor (GR) is a cytoplasmic receptor that belongs to the nuclear receptor family of ligand-dependent transcription factors. Upon glucocorticoid binding to its receptor, the glucocorticoid-GR complex translocates into the nucleus, where it binds as a dimer to specific DNA sequences (glucocorticoid response elements), enhancing or suppressing transcription of a wide variety of glucocorticoid-responsive genes. In addition to their important roles in normal physiology and metabolism, glucocorticoids are administered exogenously as treatments for a wide variety of allergic, autoimmune, and neoplastic conditions. Identification of compounds that modulate aspects of GR signalling would be useful in dissecting glucocorticoid response pathways as well as developing GR modulators with more targeted clinical effects.
Traditionally, GR modulators have been identified using receptor binding or direct transactivation assays. However, assays for glucocorticoid-dependent nuclear translocation can also be used to screen for compounds affecting GR signaling.
Immunocytochemical staining has been used to assay for GR translocation, but is not suitable for high throughout screening due to the multiple reagent addition and wash steps required. Recently, a novel cell-based GR assay in Enzyme Fragment Complementation (EFC) format was developed by DiscoveRx (Fremont, CA). The assay uses EFC of b-galactosidase (b-gal) as an indicator of GR-translocation in engineered CHO-K1 biosensor cells. The enzyme acceptor (EA) fragment of b-gal resides in the nucleus , as designed through the use of a proprietary set of sequence additions and modifications. The small peptide enzyme donor (ED) fragment of b-gal is fused directly to the C-terminus of GR, and is localized in the cytoplasm is the absence of receptor signaling. Upon binding to a GR ligand, the complex translocates to the nucleus, where intact enzyme activity is restored by complementation and b-gal activity is detected. We optimized this GR-EFC assay in homogenous 1536-well plate assay format for high throughput screening.
NCGC Assay Protocol Summary:
CHO-K1 cells stably expressing NLS-enzyme acceptor fragment (EA) of b-gal and GR-enzyme donor (ED) fragment of b-gal were maintained in F12 medium (Invitrogen, Carlsbad, CA) at 37 Celsius degrees under a humidified atmosphere containing 5% CO2 and 95% air. The medium contained 10% FBS, 2 mM L-glutamine, 50 U/ml penicillin 50 ug/ml streptomycin, and 250 ug/ml hygromycin and 500 ug/ml G418 (Invitrogen).
GR-translocation was measured beta-gal enzyme activity using the PathHunter Detection Kit containing cell membrane permeablizing reagent and beta-gal substrate (DiscoveRx, Fremont, CA). All compounds were screened as titrations from 0.6 nM to 46 uM final concentration. The assay was performed in 1536-well format as follows:
5 uL cell suspension (1,000 cells)/well
Incubation at 37 Celsius degrees for two hours
1.25 uL 1X detection buffer from the kit supplied by DiscoveRx
Incubation at room temperature for one hour
Read plate in luminescence mode in ViewLux plate reader (PerkinElmer)
Keywords: NIH Roadmap, MLSCN, MLI, MLSMR, GR-EFC, GREFC, qHTS, NCGC
Potency is the fitted concentration of half-maximal effect.

Sequence of Glucocorticoid receptor (Homo sapiens) (P04150 whole entry, looked up): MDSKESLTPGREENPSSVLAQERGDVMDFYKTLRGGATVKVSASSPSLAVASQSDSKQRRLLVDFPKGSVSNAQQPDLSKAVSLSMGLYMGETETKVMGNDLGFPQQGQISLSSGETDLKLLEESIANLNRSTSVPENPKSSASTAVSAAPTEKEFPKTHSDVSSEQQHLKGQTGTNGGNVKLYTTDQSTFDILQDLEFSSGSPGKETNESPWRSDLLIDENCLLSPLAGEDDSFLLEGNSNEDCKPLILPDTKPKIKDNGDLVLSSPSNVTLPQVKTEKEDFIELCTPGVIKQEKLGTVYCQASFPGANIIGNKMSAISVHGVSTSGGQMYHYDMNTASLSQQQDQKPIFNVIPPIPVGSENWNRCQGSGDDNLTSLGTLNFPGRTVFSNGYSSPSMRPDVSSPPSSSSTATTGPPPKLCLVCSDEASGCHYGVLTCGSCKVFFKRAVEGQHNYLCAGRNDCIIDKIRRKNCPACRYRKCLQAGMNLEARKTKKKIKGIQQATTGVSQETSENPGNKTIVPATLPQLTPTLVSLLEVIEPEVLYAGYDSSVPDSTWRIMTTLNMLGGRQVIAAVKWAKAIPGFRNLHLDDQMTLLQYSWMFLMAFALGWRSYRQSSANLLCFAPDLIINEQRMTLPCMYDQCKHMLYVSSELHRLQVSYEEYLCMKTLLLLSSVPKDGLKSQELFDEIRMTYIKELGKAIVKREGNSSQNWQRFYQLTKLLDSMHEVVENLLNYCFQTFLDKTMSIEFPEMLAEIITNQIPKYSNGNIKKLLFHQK

Row | Structure (SMILES) | Potency
1 | Clc1cncc(N2CCNCC2)n1 | > 46 µM
2 | COc1ccc2c3c([nH]c2c1)C(C)=NCC3 | > 20.6 µM and > 46 µM
3 | C=CCN1C[C@H](C)N([C@@H](c2ccccc2)c2ccc(C(=O)N(CC)CC)cc2)C[C@H]1C | > 46 µM
4 | CCCCCCCCCOc1ccc2[nH]cc(CCN)c2c1 | > 46 µM
5 | N[C@H](CCCCCP(=O)(O)O)C(=O)O | > 46 µM
6 | NC[C@H](CP(=O)(O)O)c1ccc(Cl)cc1 | > 46 µM
7 | C[C@@H](Cc1ccc(OCC(=O)O)cc1)NC[C@H](O)c1cccc(Cl)c1 | > 46 µM
8 | CCOC(OCC)P(=O)(O)CCCN | > 46 µM
9 | C(=C/c1ccccc1)/CN1CCN(CCOC(c2ccccc2)c2ccccc2)CC1 | > 46 µM
10 | CCOC(=O)c1ncn2c1[C@H]1CCCN1C(=O)c1cc(OC)ccc1-2 | > 46 µM
11 | C=CCN1CC[C@@]23c4c5ccc(O)c4O[C@H]2/C(=N\N=C2/CC[C@@]4(O)[C@H]6Cc7ccc(O)c8c7[C@@]4(CCN6CC=C)[C@@H]2O8)CC[C@]3(O)[C@@H]1C5 | > 46 µM
12 | CC(C)(O)[C@H]1O[C@@H]2CC[C@]3(C)[C@@]4(C)c5[nH]c6ccccc6c5C[C@@H]4CC[C@]3(O)C2=CC1=O | > 46 µM
13 | O=C(O)/C=C\CO | > 46 µM
14 | CCCN1C[C@H](C)N([C@H](c2ccc(C(=O)N(CC)CC)cc2)c2cccc(OC)c2)C[C@H]1C | > 46 µM
15 | c1cncc([C@@H]2CCCCN2)c1 | > 20.6 µM and > 46 µM
16 | CCC[C@@H]1CC2=CC(=O)CC[C@]2(C)[C@@H]2CC[C@@]3(C)[C@H](CC[C@]3(O)CCC(=O)O)[C@H]12 | > 46 µM
17 | COc1ccc2[nH]cc(C3=CCNCC3)c2c1 | > 46 µM
18 | Cc1o[nH]c(=O)c1C[C@@H](N)C(=O)O | > 46 µM
19 | CC(C)(O)[C@@H]1[C@H]2OC(=O)[C@@H]1[C@]1(O)C[C@H]3O[C@]34C(=O)O[C@H]2[C@@]14C (tested in a mixture with another compound) | > 46 µM
20 | NC(=NCc1ccc(Cl)cc1)SCCCc1cnc[nH]1 | > 46 µM

Row | Structure (SMILES) | Potency
21 | NC(=NCCc1ccc(I)cc1)SCCCc1cnc[nH]1 | > 46 µM
22 | N#CC(C#N)=Cc1ccc([N+](=O)[O-])c(O)c1 | > 46 µM
23 | CC[N+](CC)(CCCNC1=CC(=O)C(NCCC[N+](CC)(CC)Cc2ccccc2)=CC1=O)Cc1ccccc1 | > 46 µM
24 | CN1Cc2ccccc2[C@@H]2c3cccc4[nH]cc(c34)C[C@H]21 | > 46 µM
25 | CN(C)Cc1c[nH]c2ccccc12 | > 20.6 µM and > 46 µM
26 | C[C@@H](N)Cn1ccc2cc(F)c(Cl)cc21 | > 46 µM
27 | CC(C)(C)NC[C@@H](O)COc1cccc2[nH]c(C#N)cc12 | > 46 µM
28 | CN(C(=O)Cc1ccc(Cl)c(Cl)c1)[C@@H](CN1CCCC1)c1cccc(OCC(=O)O)c1 | > 46 µM
29 | CNCCc1cnc[nH]1 | > 46 µM
30 | Cc1nc(N)sc1CCN | > 46 µM
31 | c1ccc2c(c1)OC[C@@H](C1=NCCN1)O2 | > 46 µM and > 20.6 µM
32 | CS(=O)(=O)Nc1ccc(Cc2noc(-c3ccc4[nH]cc(CCN)c4c3)n2)cc1 | > 46 µM
33 | N[C@@H](CCCCP(=O)(O)O)C(=O)O | > 46 µM
34 | COC(=O)c1cc2c(cn1)[nH]c1ccccc12 | > 46 µM
35 | CC1=C(O)C(=O)[C@H]2O[C@@H]2C1=O | > 46 µM
36 | CN1C[C@H](CNC(=O)OCc2ccccc2)C[C@H]2c3cccc4c3c(cn4C)C[C@@H]21 | > 20.6 µM and > 46 µM
37 | COc1ccc(-n2nc(C(F)(F)F)cc2-c2ccc(Cl)cc2)cc1 | > 46 µM
38 | C[C@](N)(CCP(=O)(O)O)C(=O)O | > 46 µM
39 | C=C(C)CN1CC[C@@]23c4c5ccc(O)c4O[C@H]2c2[nH]c4ccccc4c2C[C@]3(O)[C@@H]1C5 | > 46 µM
40 | O=C(Cc1ccc(Cl)c(Cl)c1)N1CCCC[C@H]1CN1CCCC1 | > 46 µM
